Measurements published in PubChem BioAssay AID1159580 (chemical genetic matrix, 2015).
Hit rate of the full screen: of about 5,500 compounds, about 2,000 (36%) were called active. About 18% were inconclusive and are not listed. No stated cut-off is given here; in the data, active means normalized growth mostly below about 0.91 (no sharp cut-off); inconclusive means no clear call, values can overlap the other calls; inactive means mostly above about 0.92. The list shows a part of the results.

Assay: chemical genetic growth profiling, strain panel (AID 1159580);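 further: tested at 20 µM; growth read once vehicle control cultures reached saturation at 30 °C; 1 = growth at the plate median or of vehicle wells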
Details: growth OD
[1] = S. cerevisiae deletion strains, locus YDL101C, strain DUN1, stronger effect = lower value
[2] = S. cerevisiae deletion strains, locus YHR030C, strain SLT2, stronger effect = lower value
[3] = S. cerevisiae deletion strains, locus YAR019C, strain CDC15, stronger effect = lower value
[4] = S. cerevisiae deletion strains, locus YBL105C, strain PKC1, stronger effect = lower value
[5] = S. cerevisiae deletion strains, locus YBR135W, strain CKS1, stronger effect = lower value
[6] = S. cerevisiae deletion strains, locus YBR136W, strain MEC1, stronger effect = lower value
[7] = S. cerevisiae deletion strains, locus YBR160W, strain CDC28, stronger effect = lower value
[8] = S. cerevisiae deletion strains, locus YDL017W, strain CDC7, stronger effect = lower value
[9] = S. cerevisiae deletion strains, locus YDL028C, strain MPS1, stronger effect = lower value
[10] = S. cerevisiae deletion strains, locus YDL108W, strain KIN28, stronger effect = lower value
[11] = S. cerevisiae deletion strains, locus YDL132W, strain cdc53, stronger effect = lower value
[12] = S. cerevisiae deletion strains, locus YDL214C, strain PRR2, stronger effect = lower value
[13] = S. cerevisiae deletion strains, locus YDR052C, strain DBF4, stronger effect = lower value
[14] = S. cerevisiae deletion strains, locus YDR054C, strain cdc34, stronger effect = lower value
[15] = S. cerevisiae deletion strains, locus YDR226W, strain ADK1, stronger effect = lower value
[16] = S. cerevisiae deletion strains, locus YDR477W, strain SNF1, stronger effect = lower value
[17] = S. cerevisiae deletion strains, locus YER123W, strain YCK3, stronger effect = lower value
[18] = S. cerevisiae deletion strains, locus YER133W, strain GLC7, stronger effect = lower value
[19] = S. cerevisiae deletion strains, locus YFL009W, strain cdc4, stronger effect = lower value
[20] = S. cerevisiae deletion strains, locus YFL029C, strain CAK1, stronger effect = lower value
[21] = S. cerevisiae deletion strains, locus YFR003C, strain YPI1, stronger effect = lower value
[22] = S. cerevisiae deletion strains, locus YFR019W, strain FAB1, stronger effect = lower value
[23] = S. cerevisiae deletion strains, locus YFR028C, strain CDC14, stronger effect = lower value
[24] = S. cerevisiae deletion strains, locus YGR040W, strain KSS1, stronger effect = lower value
[25] = S. cerevisiae deletion strains, locus YGR052W, strain FMP48, stronger effect = lower value
[26] = S. cerevisiae deletion strains, locus YGR092W, strain DBF2, stronger effect = lower value
[27] = S. cerevisiae deletion strains, locus YHR079C, strain IRE1, stronger effect = lower value
[28] = S. cerevisiae deletion strains, locus YHR082C, strain KSP1, stronger effect = lower value
[29] = S. cerevisiae deletion strains, locus YHR205W, strain SCH9, stronger effect = lower value
[30] = S. cerevisiae deletion strains, locus YIL147C, strain SLN1, stronger effect = lower value
[31] = S. cerevisiae deletion strains, locus YJL095W, strain BCK1, stronger effect = lower value
[32] = S. cerevisiae deletion strains, locus YJL128C, strain PBS2, stronger effect = lower value
[33] = S. cerevisiae deletion strains, locus YJL157C, strain FAR1, stronger effect = lower value
[34] = S. cerevisiae deletion strains, locus YJR016C, strain ILV3, stronger effect = lower value
[35] = S. cerevisiae deletion strains, locus YJR066W, strain TOR1 (second series), stronger effect = lower value
[36] = S. cerevisiae deletion strains, locus YJR066W, strain TOR1, stronger effect = lower value
[37] = S. cerevisiae deletion strains, locus YKL048C, strain ELM1, stronger effect = lower value
[38] = S. cerevisiae deletion strains, locus YKL067W, strain YNK1, stronger effect = lower value
[39] = S. cerevisiae deletion strains, locus YKL101W, strain HSL1, stronger effect = lower value
[40] = S. cerevisiae deletion strains, locus YKL193C, strain SDS22, stronger effect = lower value
[41] = S. cerevisiae deletion strains, locus YKL203C, strain TOR2, stronger effect = lower value
[42] = S. cerevisiae deletion strains, locus YLR113W, strain HOG1, stronger effect = lower value
[43] = S. cerevisiae deletion strains, locus YLR133W, strain CKI1, stronger effect = lower value
[44] = S. cerevisiae deletion strains, locus YLR403W, strain SFP1, stronger effect = lower value
[45] = S. cerevisiae deletion strains, locus YML070W, strain DAK1, stronger effect = lower value
[46] = S. cerevisiae deletion strains, locus YMR001C, strain CDC5, stronger effect = lower value
[47] = S. cerevisiae deletion strains, locus YMR205C, strain PFK2 (second series), stronger effect = lower value
[48] = S. cerevisiae deletion strains, locus YMR277W, strain FCP1, stronger effect = lower value
[49] = S. cerevisiae deletion strains, locus YNL006W, strain LST8, stronger effect = lower value
[50] = S. cerevisiae deletion strains, locus YNL020C, strain ARK1, stronger effect = lower value
[51] = S. cerevisiae deletion strains, locus YNL161W, strain CBK1, stronger effect = lower value
[52] = S. cerevisiae deletion strains, locus YNL183C, strain NPR1, stronger effect = lower value
[53] = S. cerevisiae deletion strains, locus YNL207W, strain RIO2, stronger effect = lower value
[54] = S. cerevisiae deletion strains, locus YNL222W, strain SSU72, stronger effect = lower value
[55] = S. cerevisiae deletion strains, locus YNL307C, strain MCK1 (second series), stronger effect = lower value
[56] = S. cerevisiae deletion strains, locus YOL078W, strain AVO1, stronger effect = lower value
[57] = S. cerevisiae deletion strains, locus YOL136C, strain PFK27, stronger effect = lower value
[58] = S. cerevisiae deletion strains, locus YOR061W, strain CKA2, stronger effect = lower value
[59] = S. cerevisiae deletion strains, locus YOR119C, strain RIO1, stronger effect = lower value
[60] = S. cerevisiae deletion strains, locus YOR231W, strain MKK1, stronger effect = lower value
[61] = S. cerevisiae deletion strains, locus YOR329C, strain SCD5, stronger effect = lower value
[62] = S. cerevisiae deletion strains, locus YPL031C, strain PHO85, stronger effect = lower value
[63] = S. cerevisiae deletion strains, locus YPL153C, strain RAD53, stronger effect = lower value
[64] = S. cerevisiae deletion strains, locus YPL204W, strain HRR25, stronger effect = lower value
[65] = S. cerevisiae deletion strains, locus YPL209C, strain IPL1, stronger effect = lower value
[66] = S. cerevisiae deletion strains, locus YPL256C, strain CLN2, stronger effect = lower value
[67] = S. cerevisiae deletion strains, locus YPR025C, strain CCL1, stronger effect = lower value
[68] = S. cerevisiae deletion strains, locus YPR106W, strain ISR1, stronger effect = lower value
[69] = S. cerevisiae deletion strains, locus YPR111W, strain DBF20, stronger effect = lower value
[70] = S. cerevisiae deletion strains, strain NNK1, stronger effect = lower value
[71] = S. cerevisiae deletion strains, strain TSCII, stronger effect = lower value

Measured: normalized growth

COc1ccc(CCNC(=S)Nc2cccc(C(F)(F)F)c2)cc1OC
inactive: S. cerevisiae deletion strains, locus YAL013W, strain DEP1, stronger effect = lower value 0.997 | S. cerevisiae deletion strains, locus YBR229C, strain ROT2, stronger effect = lower value 0.995 | [1] 0.999 | S. cerevisiae deletion strains, locus YDR150W, strain NUM1, stronger effect = lower value 0.957 | S. cerevisiae deletion strains, locus YEL061C, strain CIN8, stronger effect = lower value 1.02 | S. cerevisiae deletion strains, locus YGR078C, strain PAC10, stronger effect = lower value 0.971 | [2] 0.9 | S. cerevisiae deletion strains, locus YHR087W, strain rtc3, stronger effect = lower value 1.03 | S. cerevisiae deletion strains, locus YJL187C, strain SWE1, stronger effect = lower value 1.01 | S. cerevisiae deletion strains, locus YJR043C, strain POL32, stronger effect = lower value 0.968 | S. cerevisiae deletion strains, locus YJR075W, strain HOC1, stronger effect = lower value 0.981 | S. cerevisiae deletion strains, locus YLR039C, strain RIC1, stronger effect = lower value 0.837 | S. cerevisiae deletion strains, locus YLR058C, strain SHM2 (second series), stronger effect = lower value 1.01 | S. cerevisiae deletion strains, locus YLR085C, strain ARP6, stronger effect = lower value 0.962 | S. cerevisiae deletion strains, locus YLR262C, strain YPT6, stronger effect = lower value 0.831 | S. cerevisiae deletion strains, locus YML094W, strain GIM5, stronger effect = lower value 0.968 | S. cerevisiae deletion strains, locus YMR219W, strain ESC1, stronger effect = lower value 1 | S. cerevisiae deletion strains, locus YMR263W, strain SAP30, stronger effect = lower value 0.981 | S. cerevisiae deletion strains, locus YNL128W, strain TEP1, stronger effect = lower value 0.987 | S. cerevisiae deletion strains, locus YNL153C, strain GIM3, stronger effect = lower value 0.969 | S. cerevisiae deletion strains, locus YNL298W, strain CLA4 (second series), stronger effect = lower value 1 | S. cerevisiae deletion strains, locus YNL322C, strain KRE1, stronger effect = lower value 0.996 | S. cerevisiae deletion strains, locus YNR030W, strain Alg12, stronger effect = lower value 1 | S. cerevisiae deletion strains, locus YOL006C, strain TOP1, stronger effect = lower value 0.964 | S. cerevisiae deletion strains, locus YPL055C, strain LGE1, stronger effect = lower value 1 | S. cerevisiae deletion strains, locus YPL241C, strain CIN2, stronger effect = lower value 0.969 | S. cerevisiae deletion strains, locus YPR135W, strain CTF4, stronger effect = lower value 0.895 | S. cerevisiae strains, strain wild type, stronger effect = lower value 0.982

Fc1cccc(F)c1NC(=S)Nc1cc(C(F)(F)F)cc(C(F)(F)F)c1
inactive: [3] 0.979 | [4] 0.979 | [5] 0.981 | [6] 0.982 | [7] 0.982 | [8] 0.992 | [9] 0.975 | [1] 0.991 | [10] 0.984 | [11] 0.979 | [12] 0.907 | [13] 0.987 | [14] 0.978 | [15] 0.986 | [16] 0.948 | [17] 0.907 | [18] 0.933 | [19] 0.976 | [20] 0.976 | [21] 0.981 | [22] 0.98 | [23] 0.977 | [24] 0.954 | [25] 0.933 | [26] 0.967 | [2] 0.981 | [27] 0.85 | [28] 1.01 | [29] 0.87 | [30] 0.981 | [31] 0.862 | [32] 0.919 | [33] 0.923 | [34] 0.979 | [35] 0.931 | [36] 1.06 | [37] 0.934 | [38] 0.931 | [39] 0.91 | [40] 0.977 | [41] 1.02 | [43] 0.948 | [44] 0.974 | [45] 0.907 | [46] 0.981 | [47] 0.95 | [48] 0.975 | [49] 0.977 | [50] 0.932 | [51] 0.98 | [52] 0.98 | [53] 0.985 | [54] 0.979 | [55] 0.918 | [56] 0.977 | [57] 0.928 | [58] 0.953 | [59] 0.997 | [60] 0.91 | [61] 0.986 | [62] 0.942 | [63] 0.939 | [64] 0.936 | [65] 0.991 | [67] 0.982 | [68] 0.981 | [69] 0.972 | [70] 0.974 | [71] 0.98
active: [42] 0.742 | [66] 0.829

FC(F)(F)c1cccc(NNC(=S)Nc2ccccc2)c1
active: [2] 0.754 | [42] 0.764 | [66] 0.848
inactive: [3] 0.996 | [4] 1 | [5] 1 | [6] 0.999 | [7] 0.997 | [8] 0.998 | [9] 1 | [1] 0.994 | [10] 1.01 | [11] 0.99 | [12] 0.951 | [13] 0.998 | [14] 0.989 | [15] 0.999 | [16] 0.882 | [17] 0.912 | [18] 0.975 | [19] 1 | [20] 1 | [21] 1.01 | [22] 0.974 | [23] 1 | [24] 0.897 | [25] 0.957 | [26] 0.807 | [27] 0.848 | [28] 0.876 | [29] 0.877 | [30] 0.998 | [31] 0.856 | [32] 0.986 | [33] 0.945 | [34] 0.996 | [35] 0.812 | [36] 0.861 | [37] 0.948 | [38] 0.937 | [39] 0.907 | [40] 1 | [41] 0.968 | [43] 0.946 | [44] 0.929 | [45] 0.947 | [46] 1.01 | [47] 0.971 | [48] 0.994 | [49] 1 | [50] 0.925 | [51] 0.997 | [52] 0.874 | [53] 0.998 | [54] 0.999 | [55] 0.825 | [56] 0.995 | [57] 0.938 | [58] 0.856 | [59] 0.993 | [60] 0.882 | [61] 0.996 | [62] 0.894 | [63] 0.919 | [64] 0.89 | [65] 0.997 | [67] 1 | [68] 1.01 | [69] 1 | [70] 0.995 | [71] 1
